The whole screen tested about 330,000 compounds, of which about 1,500 (0.45%) were called active. Cut-off read from the data, not from the text of the source: active = inhibition above about 45% (passing the limit was not always enough); inconclusive = no clear call, values can overlap the other calls. The entries come from a sample that favours actives as a whole.
The compounds below were run against Ubiquitin-conjugating enzyme E2 N (Homo sapiens) (UniProt P61088) (assay: blockers of UBC13 ubiquitin chain synthesis – biochemical, TR-FRET, uHTS, primary screen (AID 485273)). Settings: UBC13 polyubiquitin chain formation, at 20 µM, active compounds read high.
Sequence of Ubiquitin-conjugating enzyme E2 N (Homo sapiens) (P61088 whole entry, looked up): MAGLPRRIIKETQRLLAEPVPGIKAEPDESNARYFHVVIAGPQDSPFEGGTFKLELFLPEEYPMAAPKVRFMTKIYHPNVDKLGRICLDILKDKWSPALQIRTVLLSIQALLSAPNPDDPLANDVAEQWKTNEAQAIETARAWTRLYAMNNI

Row | Structure (SMILES) | inhibition
1 | CCN1C(=NCc2ccc(OC)cc2)N[C@@H](CCc2ccccc2)[C@H](C(=O)NCc2ccc(OC)cc2)[C@H]1C | 48.7% (active)
2 | CCCc1cc(=O)[nH]c2nnc(SCC(=O)Nc3nnc(SCC)s3)n12 | -15.5% (inactive)
3 | COc1ccc(N(C(=O)c2snc(C(N)=O)c2N)C(C(=O)NC2CCCC2)c2ccc(C)o2)c(OC)c1 (configuration not stated) | 12.9% (inactive)
4 | CN(C(=O)COC(=O)c1cc(=O)[nH]c2ccccc12)C1CCCCC1 | 5.6% (inactive)
5 | CCCCn1c(N)c(N(CC)C(=O)c2ccccc2C(F)(F)F)c(=O)[nH]c1=O | -4.3% (inactive)
6 | CC(C)(C)Oc1ccccc1Nc1nc(NCCO)nc(N2CCCC2)n1 | 8.7% (inactive)
7 | FC(F)(F)c1cccc(Nc2ncnc3ccccc23)c1 | 11.1% (inactive)
8 | CN(C)c1nc(-c2cccnc2)nc(-c2ccc(Cl)cc2)c1C#N | -0.5% (inactive)
9 | COc1ccc(/C=N\NC(=O)c2sc(N)nc2C)cc1OC | 102% (active)
10 | CCCN1CCn2c3c(c4cc(Br)ccc42)CCCC31 (configuration not stated) | -1.1% (inactive)
11 | CCNC(=O)CCc1nc(-c2ccc(C)cc2)no1 | 0.3% (inactive)
12 | COCCNC(=O)C(c1ccc(C)o1)N(Cc1cccs1)C(=O)c1snc(C(N)=O)c1N (configuration not stated) | 4.7% (inactive)
13 | Cn1c(CCC(=O)OCC(=O)NCc2ccccc2Cl)nc(=O)c2ccccc21 | 2.8% (inactive)
14 | Cn1c(=O)c2c(-c3cccc(Br)c3)c(C#N)c(N)nc2n(C)c1=O | -5.6% (inactive)
15 | CCn1c(SCc2cc(=O)n3ccsc3n2)nc2ccccc21 | 3% (inactive)
16 | CCOc1ccccc1N1CN(Cc2ccccc2)CNC1=S | -1.7% (inactive)
17 | CCOc1ccc(-n2c(N)c(C(=O)NCC3CCCO3)sc2=S)cc1 (configuration not stated) | 3.2% (inactive)
18 | CN(C)c1ccnc2sc3c(=O)n(Cc4ccccc4)cnc3c12 | 48% (active)
19 | O=C(Nc1cccc(C(=O)NC2CC2)c1)c1ccc(F)c(S(=O)(=O)N2CCOCC2)c1 | 3.1% (inactive)
20 | CCC1(CC)Cc2ccccc2-c2nc(CCl)[nH]c(=O)c21 | 9% (inactive)
21 | COc1ccccc1-c1sc2ccccc2c1-c1ccc(C(C)=O)cc1 | 47.4% (active)
22 | CN1CCC(CN)(N2CCN(c3ccccc3)CC2)CC1 | 57.8% (active)

Row | Structure (SMILES) | inhibition
23 | Cc1ccc(Nc2nc(N)nc(CN3CCN(Cc4ccccc4)CC3)n2)cc1Cl | 8.9% (inactive)
24 | C/C(=N\NC(=O)OC(C)(C)C)c1ccc[nH]1 | 0.6% (inactive)
25 | COC(=O)c1ccc(CSc2ccc3nnc(-c4ccccc4)n3n2)o1 | 14.2% (inactive)
26 | Cn1c(SCC(=O)C(C)(C)C)nnc1-c1ccccn1 | 2.2% (inactive)
27 | COc1ccc(CNC(=O)C2CCN(S(=O)(=O)c3ccc(SC)cc3)CC2)cc1 | 6.2% (inactive)
28 | CN(C)CCCN(C(=O)c1ccc(S(=O)(=O)N2CCCc3ccccc32)cc1)c1nc2ccc(F)cc2s1 | 37.2% (inactive)
29 | O=C(Nn1cnnc1)c1cc(Cl)ccc1Cl | -7.5% (inactive)
30 | CCN1CCN(CCNC(=O)c2ccc(/C=C3/Sc4ccccc4N(Cc4cccc(C)c4)C3=O)cc2)CC1 | 50.8% (active)
31 | CN(C)C(=O)c1ccc2c(c1)C1C3CCC(C3)C1C(c1ccccc1)N2 (configuration not stated) | -13.6% (inactive)
32 | O=C(COc1ccc2ccc(=O)oc2c1)NCC(O)c1ccccc1 (configuration not stated) | 4.2% (inactive)
33 | NC(=O)NC(CC(=O)NNC(=O)c1ccccn1)c1ccc(Cl)cc1 (configuration not stated) | 93.2% (active)
34 | CCN(CC)C(=O)N(CC)Cc1ccccc1 | 6.4% (inactive)
35 | COc1ccc(C2=NN(c3nc4ccccc4s3)C(=O)C2)cc1 | -13.1% (inactive)
36 | O=C(NC(=O)c1cc(OCC(F)(F)F)ccc1OCC(F)(F)F)Nc1ccccc1 | 2.9% (inactive)
37 | O=S(=O)(NC1CCCC1)c1ccc(-n2cnnn2)cc1 | 0.2% (inactive)
38 | O=C(CN1C(=O)CCC1=O)Nc1ccc(S(=O)(=O)N2CCOCC2)cc1 | 0.4% (inactive)
39 | COc1cccc(-c2ccc(SCC(=O)N3CCN(c4ccccc4)CC3)nn2)c1 | -10.5% (inactive)
40 | COC(=O)/C(=C1\Oc2ccc(C(C)(C)C)cc2S1)C(F)(F)F | -10.5% (inactive)
41 | CCn1c(SCC(=O)Nc2cc(C)c(Cl)cc2OC)nnc1-c1ccco1 | 4.1% (inactive)
42 | Cc1ccccc1OCC(O)CN1CCN(c2ccccn2)CC1 (configuration not stated) | 0.6% (inactive)
43 | COc1ccc(-n2nc(C(=O)Nc3cc(OC)c(OC)c(OC)c3)c3ccccc3c2=O)c(OC)c1 | 21.2% (inactive)
44 | OCC1(CCOc2ccccc2)CCN(Cc2cn[nH]c2-c2ccccc2)CC1 | 2.5% (inactive)

Row | Structure (SMILES) | inhibition
45 | COC(=O)Nc1ccc(S(=O)(=O)N(C)CC(F)(F)C(F)F)cc1 | 4.1% (inactive)
46 | c1ccc(C2CNCc3c2ccc2ccccc32)cc1 (configuration not stated) | 21.7% (inactive)
47 | Cc1cccc(OCC(O)CN2CCN(CCN3C(=O)c4cccc5cccc(c45)C3=O)CC2)c1C (configuration not stated) | 83% (active)
48 | Cc1cccc(CNS(=O)(=O)c2ccc(-c3cnc(C4CC4)o3)cc2)c1 | -0.4% (inactive)
49 | CNc1nc(Nc2ccc(C)c(Cl)c2)nc(N)c1[N+](=O)[O-] | 9.3% (inactive)
50 | CCC(C(=O)NC1CCCC1)N(C(=O)c1snc(C(N)=O)c1N)c1ccc2c(c1)OCCO2 (configuration not stated) | 86.7% (active)
51 | COc1c(O)cc2oc(-c3ccc(O)c(O)c3)cc(=O)c2c1O | -3.7% (inactive)
52 | Cc1sc2ncnc(N3CCC(C(=O)Nc4ccc(F)cc4Cl)CC3)c2c1C | 17.7% (inactive)
53 | OCCCNc1nccc(-c2cc(Nc3cccc(Cl)c3)ncn2)n1 | 35.7% (inactive)
54 | CCN(CC)CCC(c1ccc2c(c1)OCO2)c1c(OC)cc(OC)c2c(-c3ccccc3)cc(=O)oc12 (configuration not stated) | 32.1% (inactive)
55 | NC1=NC[C@@H](Cc2ccc(O)cc2)N1CC1CCCCC1 | 17.3% (inactive)
56 | O=C(Nc1cccnc1Oc1ncnc2cc(Cl)ccc12)c1ccc(F)cc1 | 2.8% (inactive)
57 | CCN(CC(=O)Nc1cc(Cl)ccc1C)C(=O)CSCc1ccc(C)cc1 | 0.3% (inactive)
58 | O=C(CCl)NNc1nc(-c2ccccc2)c2cc(Cl)ccc2n1 | -10.6% (inactive)
59 | CCn1ncc(CNC(=O)C2(C)CC2(Br)Br)c1C (configuration not stated) | -4.3% (inactive)
60 | Cc1cccc(-n2cnc(C(=O)Nc3cccnc3)c2)n1 | -3.6% (inactive)
61 | Cc1cc(C)nc(N2C(=O)CC(Cc3ccccc3)C2=O)n1 (configuration not stated) | -12.4% (inactive)
62 | COc1ccc(S(=O)(=O)N2CCC(C(=O)OCC(=O)c3ccccc3)CC2)cc1[N+](=O)[O-] | -5.5% (inactive)
63 | Cc1ccc(Oc2cc(NC(=O)CCCn3nc(C)c([N+](=O)[O-])c3C)cc([N+](=O)[O-])c2)cc1 | -3.8% (inactive)
64 | CC(CC(=O)N1CCN(c2ccccc2)CC1)c1ccccc1 (configuration not stated) | 9.2% (inactive)
65 | CC(C)(CCl)C(=O)Nc1ccc(Sc2ccc(F)cc2)cc1 | 7.4% (inactive)
66 | COc1ccccc1C(=O)OCC(=O)NCCNC(=O)COC(=O)c1ccccc1OC | 5.1% (inactive)

Row | Structure (SMILES) | inhibition
67 | CCCCCCCC1(C)NC(=O)N(CC(=O)Nc2cc(C)on2)C1=O (configuration not stated) | 3.7% (inactive)
68 | C#CCOCCOCCOCCNc1nc(N2CCN(C(=O)CCCCCCCCCCNC(=O)[C@H](CCCCN)n3cc(C)nn3)CC2)nc(N2CCN(C(=O)CCCCCCCCCCNC(=O)[C@H](CO)n3cc(CCCSC)nn3)CC2)n1 | 121% (active)
69 | COc1ccc(C(F)(F)F)cc1N/C=C\c1nnnn1-c1ccc(C)cc1 | 4.1% (inactive)
70 | O=C(CCCOc1ccccc1)NCc1ccco1 | 6.4% (inactive)
71 | Cc1ccccc1C(CC(=O)c1cccs1)C(C#N)C#N (configuration not stated) | 4.5% (inactive)
72 | CC1(C)NC(=O)N(CC(=O)Nc2cc(C(F)(F)F)cc(C(F)(F)F)c2)C1=O | 0.4% (inactive)
73 | Cc1nnc(SC(C)C(=O)Nc2ccc(S(=O)(=O)NC3CCCCC3)cc2)s1 (configuration not stated) | -0.1% (inactive)
74 | CCOCCCNC(=O)c1cn(CC(C)C)c(=O)c2c1c1ccccc1n2C | 51.1% (active)
75 | CC(=O)NC(=S)NNC(=O)c1ccc(Br)cc1 | 79.4% (active)
76 | CN(C)CCCN(C(=O)c1ccc(S(=O)(=O)N2CCCCCC2)cc1)c1nc2ccc(Br)cc2s1 | 67% (active)
77 | Cc1nonc1C1CCCN1Cc1nc(-c2ccc(F)cc2F)oc1C (configuration not stated) | 0.7% (inactive)
78 | CCCN(C(=O)CSc1nnc(N)s1)c1c(N)n(Cc2ccccc2)c(=O)[nH]c1=O | 0.1% (inactive)
79 | O=C(O)c1ccc(F)c(S(=O)(=O)Nc2ccccc2)c1 | 4% (inactive)
80 | CCCC[C@@H]1CN=C(N)N1CCc1cc(C(F)(F)F)cc(C(F)(F)F)c1 | 66.9% (active)
81 | CN1CCN(CCCNC(=O)c2ccc(/C=C3\Oc4ccccc4N(Cc4ccc(Cl)cc4)C3=O)cc2)CC1 | 80.8% (active)
82 | Cc1ccc(NC(=O)Cc2nnc(SCC(=O)Nc3nncs3)n2C)cc1 | -2.3% (inactive)
83 | CCOC(=O)C1=C(c2ccccc2)O/C(=C(/C(=O)OC)C(F)(F)F)S1 | 46.8% (active)
84 | CCCC1C(=O)N2C(N(C)C)=Nc3ccc(C)cc3N2C1=O (configuration not stated) | -21% (inactive)
85 | C#CCOCCOCCOCCNc1nc(N2CCN(C(=O)[C@H](Cc3ccc(O)cc3)n3cc(C(N)CC(C)C)nn3)CC2)nc(N2CCN(C(=O)[C@H](CCC(=O)O)n3cc(C(N)[C@H](C)CC)nn3)CC2)n1 (some centres not stated) | -7.8% (inactive)
86 | C#CCOCCOCCOCCNc1nc(N2CCN(C(=O)CCCCCCCCCCNC(=O)[C@H]([C@@H](C)CC)n3cc(CCCCN=C(N)N)nn3)CC2)nc(N2CCN(C(=O)CCCCCCCCCCNC(=O)[C@H](CO)n3cc(CCCSC)nn3)CC2)n1 | 121% (active)
87 | OCCNc1nc(Nc2ccc(Cl)c(Cl)c2)nc2ccccc12 | 68.2% (active)
